Our source for the growth inhibition values is PubChem BioAssay (NCI).

The panel holds about 79,000 compounds, 15% with a hit somewhere; the sample as a whole holds those more often. A number with no mark means an inactive call. The source made the active and inactive calls. Cut-off read from the data, not from the text of the source: active = growth inhibition above about 70%; inactive = the rest.

Experiment [1] is described as follows: NCI Yeast Anticancer Drug Screen. Data for the rad50 strain (AID 155).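 Note: 0% = growth of vehicle-only cultures of the same strain.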 Conditions: S. cerevisiae rad50 strain growth inhibition; at 50.0 µM; stronger effect = higher value. The method, boiled down: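 A DNA repair-deficient yeast mutant serves as the test organism; compound-induced growth inhibition is calculated against vehicle-treated cells.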
Experiment [2] can be described thus: NCI Yeast Anticancer Drug Screen. Data for the mec2-1 strain (AID 157). As to conditions: S. cerevisiae mec2-1 strain, at 50.0 µM, stronger effect = higher value. Put shortly:
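Growth inhibition is read against vehicle-treated controls after compound exposure of the mec2-1 yeast strain, which is defective in DNA damage repair or cell cycle control.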

Experiment [3] can be described thus: NCI Yeast Anticancer Drug Screen. Data for the sgs1 mgt1 strain (AID 161).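 Note: 0% = growth of cultures given vehicle only.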 As to conditions: S. cerevisiae sgs1 mgt1 strain, at 50.0 µM, stronger effect = higher value. The method, boiled down: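 Growth of a repair-deficient yeast mutant was monitored after compound treatment and expressed as inhibition relative to vehicle-treated cultures.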
A short description of experiment [4]: NCI Yeast Anticancer Drug Screen. Data for the cln2 rad14 strain (AID 165).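 Note: 0% = growth equal to vehicle treated cultures.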 Conditions: S. cerevisiae cln2 rad14 strain, at 50.0 µM, stronger effect = higher value. Put shortly: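 Growth inhibition, relative to vehicle-treated controls, is the read-out. The test organism is a yeast strain with defined genetic alterations, cln2 rad14.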
The nature of experiment [5]: NCI Yeast Anticancer Drug Screen. Data for the bub3 strain (AID 167). Conditions: S. cerevisiae bub3 mutant strain, at 50.0 µM, stronger effect = higher value. Put shortly: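 Inhibition values come from growth of compound-treated mutant yeast normalised to vehicle-treated controls.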
Experiment [6] is described as follows: NCI Yeast Anticancer Drug Screen. Data for the mlh1 rad18 strain (AID 175). Conditions: S. cerevisiae mlh1 rad18 strain growth inhibition; at 50.0 µM; stronger effect = higher value. Put shortly:
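Cells of a genetically altered yeast strain, deficient in DNA damage repair, were treated with compound. Their growth was then compared with that of vehicle-treated cultures to give inhibition.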

Take `COc1ccc(NC(=O)CSc2cc(Cl)ccc2Cl)cc1`: the growth inhibition in experiment [1] is 10.7%; in experiment [2], 7.15%; in experiment [3] it was 32.1%; in experiment [4] it was 18.9%; in experiment [5] it was 21.6%; in experiment [6] it was 27.9%.
Regarding `C[n+]1ccccc1/C=C/c1csc2ccccc12`, the growth inhibition in experiment [1] is -0.85%; in experiment [2] it was 5.35%; in experiment [3], 4.75%; in experiment [4], -11.8%; in experiment [5] it was -0.6%; in experiment [6], -3.8%.
With `OC1COC(C2CCCO2)OC1` (centres undefined), the growth inhibition is 10.4% in experiment [1]; -6.2% in experiment [2]; -2.35% in experiment [3]; 1.35% in experiment [4]; -13.7% in experiment [5]; 11.8% in experiment [6].
As to `CS/C(c1ccccc1)=[N+](\[O-])Cc1ccccc1`, the growth inhibition in experiment [1] was 17.6%; in experiment [2], 9%; in experiment [3], -7.1%; in experiment [4] it was 8.5%; in experiment [5], -0.75%; in experiment [6], 3.15%.
On to `NC(Cc1ccccc1)C(=O)CCl` (centres undefined), for which the growth inhibition in experiment [1] was 31.6%; in experiment [2] it was 29.8%; in experiment [3], 40.8%; in experiment [4], 18.4%; in experiment [5] it was 36.2%; in experiment [6], 46.5%.
On to `CCOC(=O)C(CCC(=O)OC)C(=O)OCC`, for which the growth inhibition was -2.45% in experiment [1]; -1.75% in experiment [2]; -32.5% in experiment [3]; -28.2% in experiment [4]; -5.25% in experiment [5]; 1.6% in experiment [6].
As to `O=NN(C(=O)NCCCl)c1[nH]c(=O)ncc1Br`, the growth inhibition was -8.6% in experiment [1]; -13.7% in experiment [2]; -16% in experiment [3]; -25.4% in experiment [4]; -7.95% in experiment [5]; -6.7% in experiment [6].
In the case of `COc1ccc(C2N(c3ccccc3)OC(=O)N2c2ccccc2)cc1` (centres undefined), the growth inhibition in experiment [1] is 43.8%; in experiment [2], 7.2%; in experiment [3], 16.1%; in experiment [4] it was 9.1%; in experiment [5] it was 14.4%; in experiment [6] it was 20.8%.
In the case of `C=CC(=O)OCCOCCOC`, the growth inhibition in experiment [1] was -21.1%; in experiment [2], -15.9%; in experiment [3], -2.35%; in experiment [4], -5%; in experiment [5], -18.6%; in experiment [6] it was -14.4%.
`Nc1ccc(F)c(F)c1`: the growth inhibition was 4.3% in experiment [1]; -6.65% in experiment [2]; 14.2% in experiment [3]; -20% in experiment [4]; 2.65% in experiment [5]; 13.8% in experiment [6].
With `CC(C)CCC[C@@H](C)[C@H]1CC[C@H]2[C@@H]3CC[C@H]4C[C@H](N[C@@H]5CC[C@@]6(C)[C@@H](CC[C@@H]7[C@@H]6CC[C@]6(C)[C@@H]([C@H](C)CCCC(C)C)CC[C@@H]76)C5)CC[C@]4(C)[C@H]3CC[C@]12C`, the growth inhibition in experiment [1] is 55.1%; in experiment [2] it was 19.2%; in experiment [3], 46.8%; in experiment [4] it was -2.8%; in experiment [5], 15.3%; in experiment [6], 36.7%.
With `COc1cc(/C=C/C(=O)c2sc(NNC(C)=O)nc2C)ccc1O`, the growth inhibition was 15.6% in experiment [1]; 6.85% in experiment [2]; 19.3% in experiment [3]; 23.1% in experiment [4]; 18.8% in experiment [5]; 27.1% in experiment [6].
As for `CC(NNC(=S)N1CCCCCC1)c1cccc[n+]1[O-]` (centres undefined), the growth inhibition in experiment [1] was 97.4% (active); in experiment [2] it was 8.3%; in experiment [3], 96.5% (active); in experiment [4], 97.6% (active); in experiment [5] it was 14.3%; in experiment [6] it was 33.6%.
On to `N#Cc1sc2nc3c(c(-c4ccccc4)c2c1N)CCCC3`, for which the growth inhibition in experiment [1] is -8.3%; in experiment [2] it was -4.65%; in experiment [3], -0.95%; in experiment [4], -8.4%; in experiment [5], -8.1%; in experiment [6] it was -5.75%.
In the case of `O=C1NC(=O)C2CCC12` (centres undefined), the growth inhibition in experiment [1] was 1.95%; in experiment [2], -4.2%; in experiment [3], 1.45%; in experiment [4], -20.7%; in experiment [5], 8.95%; in experiment [6], 18.2%.
In the case of `CCCCCC(=O)NC(=S)Nc1nn[nH]n1`, the growth inhibition in experiment [1] is -38.8%; in experiment [2], -50.7%; in experiment [3] it was -39.1%; in experiment [4], -8.4%; in experiment [5], -25.3%; in experiment [6] it was -47.1%.
With `CCCCCC(=O)C(C)=O`, the growth inhibition in experiment [1] is -22.8%; in experiment [2], -5.9%; in experiment [3], -0.9%; in experiment [4] it was -20.8%; in experiment [5], -20.8%; in experiment [6], -12.2%.
Turning to `COc1ccc(C(NC(N)=O)c2cc3c(cc2OC(C)=O)OCO3)c(OC)c1` (centres undefined), the growth inhibition in experiment [1] was 10.8%; in experiment [2], 4.65%; in experiment [3], -2.45%; in experiment [4], 22.4%; in experiment [5] it was -3.25%; in experiment [6], 16.3%.
Consider `N#Cc1ccc(Nc2cnc3ccc(N)cc3n2)cc1`, for which the growth inhibition in experiment [1] was -41.2%; in experiment [2], -37.6%; in experiment [3], -43.8%; in experiment [4], -25.4%; in experiment [5], -25.4%; in experiment [6] it was -54.1%.
